The values that follow come from PubChem BioAssay AID2073 (Sanford-Burnham Center for Chemical Genomics, 2009).

In all, about 290,000 compounds went through this assay and about 570 (0.2%) were called active. Roughly 1% stayed inconclusive and do not appear here. Cut-off read from the data, not from the text of the source: active = inhibition mostly above about 51% (no sharp cut-off); inconclusive = no clear call, values can overlap the other calls; inactive = mostly below about 53%. Only a selection was taken, and actives are over-represented in it overall.

The target of this assay is Voltage-dependent N-type calcium channel subunit alpha-1B (Homo sapiens) (UniProt Q00975). The experiment in a line: inhibitors of Mint1-CaV2.2 protein interaction, biochemical, HTRF (AID 2073). Conditions: at 20 µM, stronger effect = higher value. For orientation: TR-FRET usually uses a lanthanide donor and a delayed reading to cut background.
Sequence of Voltage-dependent N-type calcium channel subunit alpha-1B (Homo sapiens) (Q00975 whole entry, looked up): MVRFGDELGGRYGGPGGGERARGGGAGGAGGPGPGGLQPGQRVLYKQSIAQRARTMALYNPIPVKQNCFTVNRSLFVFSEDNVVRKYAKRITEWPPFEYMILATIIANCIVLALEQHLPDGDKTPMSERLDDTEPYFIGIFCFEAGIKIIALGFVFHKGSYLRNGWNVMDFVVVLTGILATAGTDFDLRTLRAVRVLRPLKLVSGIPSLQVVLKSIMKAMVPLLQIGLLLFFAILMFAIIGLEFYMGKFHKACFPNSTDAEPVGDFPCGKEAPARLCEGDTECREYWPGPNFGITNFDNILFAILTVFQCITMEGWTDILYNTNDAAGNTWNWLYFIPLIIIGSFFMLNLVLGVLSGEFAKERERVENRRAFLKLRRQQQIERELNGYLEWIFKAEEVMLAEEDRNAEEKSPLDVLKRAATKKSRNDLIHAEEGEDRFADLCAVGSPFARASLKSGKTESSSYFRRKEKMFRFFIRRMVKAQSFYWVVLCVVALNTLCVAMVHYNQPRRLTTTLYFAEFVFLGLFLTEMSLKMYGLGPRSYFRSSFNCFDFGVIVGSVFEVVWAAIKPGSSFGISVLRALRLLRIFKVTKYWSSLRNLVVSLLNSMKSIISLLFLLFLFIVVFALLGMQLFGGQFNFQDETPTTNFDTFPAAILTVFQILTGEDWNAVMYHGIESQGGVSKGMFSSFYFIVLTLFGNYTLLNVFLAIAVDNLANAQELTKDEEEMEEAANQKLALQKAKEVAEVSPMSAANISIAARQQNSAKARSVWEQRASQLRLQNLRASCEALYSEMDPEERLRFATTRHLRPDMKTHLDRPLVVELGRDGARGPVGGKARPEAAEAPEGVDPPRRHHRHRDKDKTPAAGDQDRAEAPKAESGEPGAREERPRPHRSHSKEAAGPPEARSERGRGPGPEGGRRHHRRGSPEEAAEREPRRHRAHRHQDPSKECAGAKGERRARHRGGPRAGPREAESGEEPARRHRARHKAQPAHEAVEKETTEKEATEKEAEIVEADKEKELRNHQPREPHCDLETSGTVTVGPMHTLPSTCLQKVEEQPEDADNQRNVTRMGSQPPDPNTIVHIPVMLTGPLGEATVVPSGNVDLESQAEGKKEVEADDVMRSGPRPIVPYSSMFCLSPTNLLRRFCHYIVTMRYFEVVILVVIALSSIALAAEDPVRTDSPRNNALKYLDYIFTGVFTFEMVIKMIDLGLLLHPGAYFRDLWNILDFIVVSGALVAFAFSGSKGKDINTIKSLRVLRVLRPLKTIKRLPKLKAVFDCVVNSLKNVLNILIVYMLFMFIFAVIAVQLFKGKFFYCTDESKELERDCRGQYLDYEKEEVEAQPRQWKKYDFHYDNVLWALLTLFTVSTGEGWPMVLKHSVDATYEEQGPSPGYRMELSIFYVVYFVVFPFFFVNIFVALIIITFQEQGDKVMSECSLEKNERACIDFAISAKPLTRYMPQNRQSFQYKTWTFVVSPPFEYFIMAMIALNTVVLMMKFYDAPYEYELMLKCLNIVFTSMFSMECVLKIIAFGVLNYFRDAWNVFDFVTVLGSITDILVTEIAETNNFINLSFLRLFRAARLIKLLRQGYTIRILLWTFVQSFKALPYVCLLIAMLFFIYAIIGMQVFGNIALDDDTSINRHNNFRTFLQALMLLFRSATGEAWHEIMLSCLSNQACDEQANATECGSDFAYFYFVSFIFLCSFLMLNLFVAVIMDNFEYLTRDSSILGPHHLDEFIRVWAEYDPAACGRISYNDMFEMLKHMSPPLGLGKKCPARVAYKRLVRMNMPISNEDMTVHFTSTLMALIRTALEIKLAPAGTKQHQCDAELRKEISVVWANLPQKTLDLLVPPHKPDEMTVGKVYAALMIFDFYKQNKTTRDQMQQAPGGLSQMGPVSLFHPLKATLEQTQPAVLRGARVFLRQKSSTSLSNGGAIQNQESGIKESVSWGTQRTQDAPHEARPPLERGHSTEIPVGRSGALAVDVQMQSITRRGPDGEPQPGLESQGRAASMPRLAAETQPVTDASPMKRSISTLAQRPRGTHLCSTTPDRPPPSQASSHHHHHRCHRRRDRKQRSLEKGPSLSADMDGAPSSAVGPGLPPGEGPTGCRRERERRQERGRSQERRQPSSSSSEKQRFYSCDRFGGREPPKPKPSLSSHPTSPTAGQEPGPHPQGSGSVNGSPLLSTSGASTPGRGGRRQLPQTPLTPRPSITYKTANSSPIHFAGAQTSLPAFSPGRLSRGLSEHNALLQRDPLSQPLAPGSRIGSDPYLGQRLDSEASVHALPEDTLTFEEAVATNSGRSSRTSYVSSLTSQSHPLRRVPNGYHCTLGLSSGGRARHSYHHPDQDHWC
Where [1] appears, read: measured here: average of repeat tests.

Consider `N#Cc1cnc(NOCc2ccc(Cl)cc2)nc1`, for which the inhibition (as a rule, the drop in the measured response relative to a control, in per cent) is 9.4% (inactive). On the same count and under the same terms, for `CCOC(=O)c1ccc(N2C(=O)c3n[nH]c(-c4ccco4)c3C2c2ccc([N+](=O)[O-])cc2)cc1` (centres undefined) the value was 71.1% (active); for `COc1cc2ccccc2nn1`, 22.3% (inactive); for `CCOc1ccc(NC(=O)NC(=O)N(C)S(=O)(=O)c2ccc(C)cc2)cc1`, 8.1% (inactive). Still for that read-out and setting: for `CCN(CC)CCN(C(=O)c1ccc2c(c1)OCCO2)c1nc2ccc(C)cc2s1` the value was -5.5% (inactive); for `OCC1(CCCc2ccccc2)CCN(Cc2ccc(F)cc2)CC1`, -2.6% (inactive). Regarding `Cc1ccc(/C=C/C2=Cc3c(sc(NC(=O)CSc4n[nH]c(N)n4)c3C#N)C(C)(C)C2)o1`, the inhibition is 61.1% (active). Turning to `Cc1ccc(N2CCN(/N=C/C=C/c3ccccc3)CC2)cc1`, the inhibition is 2.8% (inactive). Same read-out and setting: next, `Clc1ccccc1-c1nnc2sc(-c3ccc(Br)o3)nn12`: -3.6% (inactive); `COc1ccc(C2C(Oc3ccccc3)C(=O)N2c2cc(C)ccc2C)cc1OC` (centres undefined): -3.8% (inactive). On the same count and under the same terms, next, `Oc1ccc(N=Nc2c(O)ccc3ccccc23)cc1`: -2.8% (inactive). As for `O=C(c1ccco1)N1CCN(Cc2cccc3ccccc23)CC1`, the inhibition was 3.9% (inactive).

In the case of `CCc1nn2c(=O)cc(COc3ccc(/C=C4\C(=N)N5N=C(CC(C)C)SC5=NC4=O)cc3)nc2s1`, the inhibition is 24.6% (inactive). On the same count and under the same terms, for `O=S(=O)(c1ccc(F)cc1)N1CCN(c2ccc(-c3ccccc3)nn2)CC1` the value was 41.9% (inactive); for `COc1ccc2c(C(=O)CN3CCSCC3)c[nH]c2c1`, 25.2% (inactive); for `C/C(=N\NC(N)=S)C1(C)CCCCC1`, 1.7% (inactive). For the molecule `CCC(=O)Nc1ccc(C(=O)CSc2nc3ccccc3[nH]2)cc1`, the inhibition was 54.5% (active). As for `COc1cc(OC)cc(C(=O)OCC(=O)NC(C)CCc2ccccc2)c1` (centres undefined), the inhibition is 34.5% (inactive).

Consider `O=C(/C=C/c1ccc(Br)o1)NCc1ccccc1`, for which the inhibition is 76.8% (inactive). The inhibition under setting [1] turned out to be 13.4%. Taken in the same sequence, the figures for `O=C(/C=C\c1ccco1)c1ccc(NC(=O)c2ccco2)cc1` were 68.1% (inactive) and 4%. For `O=C(COc1ccccc1Cl)Nc1ccc(CN2CCOCC2)cc1`, the inhibition was -4.3% (inactive). `CCC1Oc2ccc(C)cc2N(CC(=O)N(Cc2cccnc2)Cc2ccc(C)o2)C1=O` (centres undefined): the inhibition was 52.5% (active). On to `COc1ccc(NC(=O)c2cc3c(CO)cnc(C)c3oc2=Nc2cccc(F)c2)c(OC)c1`, for which the inhibition is 11.2% (inactive).

Regarding `CCOC(=O)c1cc2c(=O)n3ccccc3nc2n(Cc2ccco2)c1=NC(=O)c1ccc(OC)cc1`, the inhibition is 33.1% (inactive).

`O=C(Nn1cnnc1)c1csc2ccccc12`: the inhibition is -11.1% (inactive). As for `CCOC(=O)CSc1nnc(-c2cccnc2)n1C`, the inhibition was 0.8% (inactive). Still for that read-out and setting: next, `COc1cccc2c1C(=O)C=C(C)C2=O`: -19.2% (inactive); `COc1ccc(S(=O)(=O)N(C)C2CCS(=O)(=O)C2)cc1OC` (centres undefined): 4.6% (inactive). As to `CC(C)(C)SCCNC(=O)CN1C(=O)c2cccc3cccc1c23`, the inhibition is 35.7% (inactive). Same read-out and setting: for `COc1ccc(N=C2S/C(=C\c3ccc(OCC(=O)O)cc3)C(=O)N2CCc2c[nH]c3ccccc23)cc1` the value was 35.3% (inactive). On to `O=C(Nc1ccc(Cl)cc1)N1CCOC12CCCCC2`, for which the inhibition was -2.6% (inactive). Same read-out and setting: for `O=C(CSc1nc2scc(-c3ccco3)c2c(=O)n1-c1ccccc1)NCC1CCCO1` (centres undefined) the value was 55% (active). Regarding `CC1=NN(C(N)=S)C(=O)C1N=Nc1c(Cl)cc([N+](=O)[O-])cc1Cl` (centres undefined), the inhibition is -6.1% (inactive). Same read-out and setting: for `Cc1cc2cc(C(c3nnnn3CC3CCCO3)N3CCCc4ccccc43)c(=O)[nH]c2cc1C` (centres undefined) the value was 70% (active). On the same count and under the same terms, for `CC(=O)Nc1ccc2nsnc2c1` the value was 9% (inactive); for `C/C(=N\NC(=O)c1ccccc1Cl)c1ccccn1`, 16.3% (inactive). As for `CCN1C(=O)/C(=C/C=C2/Sc3ccccc3N2CCO)SC1=S`, the inhibition is 38.4% (inactive).

With `Cc1cccc(/C=N/N2CCN(c3ccccc3)CC2)c1`, the inhibition is -12.6% (inactive).

As for `CC(=O)Nc1nc2c(s1)CCc1ccccc1-2`, the inhibition was -3.5% (inactive). On to `O=c1cc(O)c2sc(Nc3ccc(Cl)c(F)c3)nc2[nH]1`, for which the inhibition was 66.1% (inactive). Under setting [1], the inhibition is 31.6%.

In the case of `O=C(CSc1nnc(-c2ccccc2)o1)NC1CCS(=O)(=O)C1` (centres undefined), the inhibition is -2.1% (inactive).

Take `CC(=O)Sc1nc(-c2ccccc2)[nH]c1S(=O)(=O)c1ccc(C)cc1`: the inhibition is 82.4% (active).

As for `CC(=O)c1sc2nc(CSc3nncn3C)[nH]c(=O)c2c1C`, the inhibition is 22.1% (inactive). With `COC(=O)N1CC(c2ccccc2)CC1=O` (centres undefined), the inhibition was -7.4% (inactive). On to `CCN(CC)S(=O)(=O)c1cc(C(=O)OCC(=O)Nc2cccc(Br)c2)ccc1F`, for which the inhibition is -2.8% (inactive). Consider `O=C1N=C(N2CCN(c3ccccc3)CC2)S/C1=C/c1ccco1`, for which the inhibition was -5% (inactive).

In the case of `Cc1ncc(CO)c(/C=N/NC(=S)Nc2ccc(Cl)c(Cl)c2)c1O`, the inhibition was 50.4% (inactive). Moreover, the inhibition under setting [1] is 30.4%.

Take `Cc1ccccc1CN(c1ccc(C(=O)NCc2ccccn2)cc1)S(C)(=O)=O`: the inhibition was -3.2% (inactive). As for `O=C(NCCN1CCOCC1)/C(=C\c1ccccc1Cl)NC(=O)c1ccccc1`, the inhibition is 9.8% (inactive).

Turning to `CCN(CC)c1ccc(/C=N/NC(=O)c2c(Cl)c(C)nn2C)cc1`, the inhibition was 10.2% (inactive). On to `CCOc1ccccc1-c1c2cc(O)c(=O)cc-2oc2cc(O)c(O)cc12`, for which the inhibition was 24.8% (inactive).

Regarding `Cc1ccccc1/C=C1\SC(=S)N(/N=C/c2cc([N+](=O)[O-])ccc2O)C1=O`, the inhibition is 5.4% (inactive). As to `O=C(CN1CCCCCC1=O)N1CCN(S(=O)(=O)c2cccs2)CC1`, the inhibition is 14.5% (inactive). As to `O=C(O)CCCCC1CCSS1` (centres undefined), the inhibition is 101% (active). For the molecule `C[C@H]1[C@H](C)CC[C@]2(C(=O)O)CC[C@]3(C)C(=CC[C@@H]4[C@@]5(C)C[C@@H](O)[C@H](O)C(C)(C)[C@@H]5CC[C@]43C)[C@H]12`, the inhibition was 45.4% (inactive).

For the molecule `COc1ccc(NC(=O)c2c(NC(=O)CCC(=O)O)sc3c2CCCCC3)cc1`, the inhibition was 63.8% (inactive). Further, the inhibition under setting [1] amounted to 9.3%. For `CC(=O)c1ccc2noc(-c3cccc(F)c3)c2c1`, the inhibition was -6.7% (inactive). The same measure, in the same setting: for `COc1ccc(-c2cc(-c3ccccc3)nc(=O)[nH]2)cc1` the value was 0.5% (inactive); for `O=C(Nc1ccc(NC(=O)c2sc3ccccc3c2Cl)cc1Cl)c1ccco1`, 31.4% (inactive). Take `CN(C(=S)Nc1ccc(SC(F)F)cc1)c1ccc(O)cc1`: the inhibition was 56.1% (active). Still for that read-out and setting: for `CC(=O)c1cccc(NC(=O)NNC(=O)c2ccc(-c3ccccc3)cc2)c1` the value was 22.1% (inactive).

As to `COc1cc(/C=N/n2cnnc2)ccc1OC(=O)c1ccco1`, the inhibition is 1.6% (inactive). As to `COc1ccc(N=C2NC(=O)/C(=C\c3ccco3)S2)cc1`, the inhibition was 81.2% (active).

As for `O=C(NC(=S)Nc1cccc(S(=O)(=O)NC2=NCCC2)c1)c1cc(-c2ccco2)nc2ccccc12`, the inhibition was 61% (inactive). Further, under setting [1], the inhibition stood at 23.6%. As to `CCn1c(O)c(/C=C/C=C/C=Nc2ccccc2)sc1=S`, the inhibition is 1.5% (inactive). Same read-out and setting: for `Cc1cc(C2=NNC(=NC3CC3)SC2)c(C)n1Cc1ccco1` the value was 26.3% (inactive); for `CC(C)(C)c1ccc(C(=O)N/N=C/c2ccc(OCCCF)cc2)cc1`, 21.6% (inactive). The same measure, in the same setting: next, `CC(C)n1c(=S)[nH]c2c1c(=O)[nH]c(=O)n2C`: -95.1% (inactive). Same read-out and setting: for `NNC(=O)c1oc2nc(-c3cccs3)cc(-c3ccco3)c2c1N` the value was 51.7% (active).

As for `O=[N+]([O-])C(=c1ccc2c(c1)N1C3=C(CCCC3)CC3CCCCC31N=2)[N+](=O)[O-]` (centres undefined), the inhibition is 51.6% (active). For the same molecule, under setting [1], the inhibition is 92.8%. For the molecule `O=C1CCCN1c1cc(Cl)ccc1Cl`, the inhibition is -4.5% (inactive).

On to `COc1ccc(CCNC(=O)C(CC(C)C)NC(N)=O)cc1` (centres undefined), for which the inhibition was 4.9% (inactive).

On to `CCOC(=O)c1ccc(N=c2scc(C)n2CC)cc1`, for which the inhibition is 3.7% (inactive). Regarding `O=c1nc2c(O)cccn2c2c1c(=O)[nH]c1ccccc12`, the inhibition is 66.4% (active). Same read-out and setting: next, `CCOC(=O)c1sc2nc3c(SCCC#N)cc(C(=O)c4cc(F)ccc4O)cn3c(=O)c2c1C`: 43.6% (inactive). On the same count and under the same terms, next, `Cc1ccc(C(=O)N(CC(=O)NC2CCCC2)c2ccc3c(c2)OCCO3)s1`: -11% (inactive); `CCC(C)NC(=S)N(CCc1ccccc1)Cc1cc2cc(OC)c(OC)cc2[nH]c1=O` (centres undefined): 7.1% (inactive); `CSc1nc(N2CCN(CCO)CC2)c2sc3nc(-c4ccco4)c4c(c3c2n1)CCC4`: 64% (active). The same measure, in the same setting: next, `CCOC(=O)C1CCN(C(=O)Nc2ccc3nc(-c4ccco4)c(-c4ccco4)nc3c2)CC1`: 83.1% (active); `CCOC(=O)c1cn2nc(Oc3cccc(F)c3)ccc2n1`: 4.6% (inactive); `CCc1cc(C(=O)N2CCCC(C(=O)c3ccc(C(F)(F)F)cc3)C2)n(C)n1` (centres undefined): 5.5% (inactive). Take `Nc1c(C(=O)Nc2ccccc2)sc2nc3c(c(-c4ccco4)c12)CCCC3`: the inhibition was 2.1% (inactive).
